A selection: hits, their analogues and other compounds. The true share with any hit is near 2.8%.
WRN inhibitor = blocks human WRN helicase | WRN helicase unwinding, fluorescent forked duplex, kinetic | AID 651768 | actives 0.46% (n = 360,000) | Potency, µM (titrated, usually from 114 µM), without a hit: at the top dose activity change, negative = inhibition, most hits filed as inhibitors | Q14191; further: potency means the concentration at half of the fitted maximal effect; on the % scale 0 is the no-effect control and ±100 the full control effect; nearly all actives have a fitted effect of over 55% in size
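Primary qHTS, 1536-well format. 20 nM WRN + compound, 15 min RT; start with 100 nM forked fluorophore/quencher duplex, 2 mM ATP (final); kinetic read ex 525/em 598 nm.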
POLB inh = DNA polymerase beta (human) inhibition; P06746; Pol beta primer extension/strand displacement, fluorescence kinetic; Potency, µM (top dose mostly 114 µM), inactives show top-dose activity change, negative = inhibition, actives largely listed as inhibitors; actives 1.3% (n = 340,000); AID 485314; further: potency means the concentration at half of the fitted maximal effect; on the % scale 0 is the no-effect control and ±100 the full control effect
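Values derive from four-parameter Hill fits of normalized kinetic data: reads at 0 and 10 min following addition of 50 nM substrate to 10 nM Pol beta preincubated 15 min with compound.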
Pol kappa inh = DNA polymerase kappa (human) inhibition; AID 588579; Q9UBT6; actives 0.53% (n = 400,000); purified Pol kappa, fluorescent DNA synthesis assay, 10 min; Potency, µM (highest dose often 107 µM), without a hit: at the top dose activity, negative = inhibition, most hits filed as inhibitors; further: potency means the concentration at half of the fitted maximal effect; on the % scale 0 is the no-effect control and ±100 the full control effect
Target sequence (Q9UBT6 whole entry, looked up): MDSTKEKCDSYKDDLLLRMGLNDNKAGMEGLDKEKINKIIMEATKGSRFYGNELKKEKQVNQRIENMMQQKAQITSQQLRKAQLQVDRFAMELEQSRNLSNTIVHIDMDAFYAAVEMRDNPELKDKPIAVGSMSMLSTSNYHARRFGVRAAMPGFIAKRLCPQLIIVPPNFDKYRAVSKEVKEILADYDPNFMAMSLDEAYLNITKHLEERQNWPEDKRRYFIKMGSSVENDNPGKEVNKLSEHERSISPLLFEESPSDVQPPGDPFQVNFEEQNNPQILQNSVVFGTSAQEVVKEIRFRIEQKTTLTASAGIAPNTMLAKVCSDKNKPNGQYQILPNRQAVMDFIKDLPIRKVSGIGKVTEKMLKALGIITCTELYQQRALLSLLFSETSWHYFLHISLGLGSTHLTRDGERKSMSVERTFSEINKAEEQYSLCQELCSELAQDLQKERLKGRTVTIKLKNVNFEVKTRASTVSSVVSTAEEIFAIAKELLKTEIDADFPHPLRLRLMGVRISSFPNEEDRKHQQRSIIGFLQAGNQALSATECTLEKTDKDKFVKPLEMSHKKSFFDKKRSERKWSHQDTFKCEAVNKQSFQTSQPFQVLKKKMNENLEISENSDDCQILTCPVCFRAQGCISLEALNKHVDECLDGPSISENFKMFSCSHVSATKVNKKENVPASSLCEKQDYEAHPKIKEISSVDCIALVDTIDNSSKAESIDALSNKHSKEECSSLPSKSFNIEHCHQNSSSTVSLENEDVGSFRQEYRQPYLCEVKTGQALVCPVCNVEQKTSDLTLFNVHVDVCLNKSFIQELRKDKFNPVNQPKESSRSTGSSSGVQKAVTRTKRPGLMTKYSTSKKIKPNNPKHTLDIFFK
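Kinetic fluorescence readout at 0 and 10 min followed reaction start with substrate at 50 nM final. Beforehand, enzyme (10 nM Pol kappa) stood 15 min with compound at room temperature; buffer-only wells were negative controls.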
POLI inh = blocks human DNA polymerase iota activity. Q9UNA4. Pol iota fluorescent replication assay, 10 min. Potency, µM (highest dose often 115 µM), for the others: top-dose activity, negative = inhibition, hits mostly inhibitors. actives 1% (n = 390,000). AID 588590; further: potency means the concentration at half of the fitted maximal effect
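Fluorescent replication assay read twice, at 0 min and 10 min after adding 50 nM (final) substrate. Enzyme (10 nM) and compounds were first incubated 15 min at room temperature; enzyme-free buffer wells were negative controls.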
Pol eta inh = inhibitors of human DNA polymerase eta | recombinant Pol eta, fluorescent DNA replication assay | Potency, µM (titrated, usually from 114 µM), for the others: at the highest dose activity change, negative = inhibition, most hits filed as inhibitors | actives 1.2% (n = 390,000); further: potency means the concentration at half of the fitted maximal effect; on the % scale 0 is the no-effect control and ±100 the full control effect
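Pol eta (10 nM) was preincubated with compounds for 15 min at room temperature, after which fluorescent replication substrate (50 nM final) was added to start the reaction. Fluorescence was read kinetically at 0 and 10 min.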
PI5P4Ka inh = PI5P4K alpha (human) kinase inhibition | max response, % | P48426 | actives 1.2% (n = 330,000) | PI5P4Kalpha enzyme, ADP-Glo luminescence, 60 min; stronger effect = lower value; active means max response of -50% or lower; inconclusive means between -30% and -50%; inactive means -30% or higher; further: value at the top dose of about 77 µM; on the % scale 0 is the no-effect control and ±100 the full control effect
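Human PI5P4Kalpha with substrate in 0.038 M HEPES pH 7.4, 0.28 mM EGTA, 0.1% CHAPS, 5% DMSO; reaction started with 5 microM ATP (final), 60 min at room temperature. ADP formed read by ADP-Glo luminescence.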
Numbers without * were called inactive; ? = inconclusive; · = no result given; ! = not active in a repeat; [ ] = another dose, or the depositor's remark. Unless noted, the call rests on the fitted dose curve; in most records, active means well fitted curve in the direction sought with a large enough effect; inconclusive means small, poorly fitted or top-dose-only effect, or another doubt; inactive means no such curve, though single readings can be large; an effect the other way counts as inactive or inconclusive.

SMILES | WRN inhibitor | POLB inh | Pol kappa inh | POLI inh | Pol eta inh | PI5P4Ka inh
Cc1ccc(OCC(=O)Nc2cc(NC(=O)COc3ccc(C)c(C)c3)cc(C(=O)O)c2)cc1C | -11% | 50µM* | -20% | -15% | ? | -3
Cc1cccc(N2CCN(C(=O)c3noc4c3COc3ccc(C)cc3-4)CC2C)c1 (stereo unspecified) | -2% | 2% | ? | 50µM*! | -13% | 3
Cc1c(NC(=O)c2ccc(N3CCCC3)c([N+](=O)[O-])c2)cccc1-c1nc2ccccc2s1 | 1%[11.6 µM] | 2% | 1% | 79µM* | 7% | ·
Cc1cc(C)c2c(=O)n(CC(=O)Nc3cccc(F)c3)sc2n1 | 0% | 2% | 6% | ? | 2% | -67*
O=C1/C(=C/c2cccnc2)CCC/C1=C\c1cccnc1 | -11%[11.6 µM] | 0% | 4% | 45µM* | 22µM* | 0
Cc1c(Cl)c(=O)oc2cc(OCC(=O)N3CCCC(C)C3)ccc12 (stereo unspecified) | -30% | · | 4% | 8% | -10% | -1
CSc1ccc(/C=N/NC(=O)CN2CCN(Cc3ccccc3Cl)CC2)cc1 | -2% | 0.2µM* | -6% | 8% | -10% | 11
CCn1c(SCC(=O)Nc2oc(-c3ccccc3)c(-c3ccccc3)c2C#N)nnc1-c1ccncc1 | -6%[11.6 µM] | 0% | ? | ? | 71µM* | 8
CN(C)c1nc(-c2ccccc2)c2cnn(Cc3ccccc3)c2n1 | -9% | 14% | -10% | 36% | -19% | ·
COCCn1c(=O)cnc2cnc(Oc3ccccc3)nc21 | · | · | -1%[60.1 µM] | · | · | ·
Cc1nnc(N/N=C/c2c(Cl)cccc2Cl)n1N | -12% | -10% | 5% | 11µM* | -18% | -7
COc1cccc2c(N/N=C/c3ccc(O)c(O)c3)cc(C)nc12 | -4% | 20µM* | -31% | ? | -9% | -1
CCN1/C(=C/c2ccc3cc(C)cc(C)c3[n+]2CC)Sc2cc(C)ccc21 | 18µM* | 50µM* | -24% | -26% | 79µM* | ?
CC(C)Nc1nc(NCCOc2ccccc2Cl)c2sc(-c3ccccc3)cc2n1 | -8% | · | · | · | · | ·
Cc1cccc(C)c1Nc1nn2c(=O)c3cc4c(cc3nc2s1)OCO4 | · | -17% | -7% | -17% | -13% | ·
CC(NC(=O)COC(=O)c1cc([N+](=O)[O-])ccc1N1CCOCC1)c1ccc(F)cc1 (stereo unspecified) | -8%[11.6 µM] | · | ? | ? | 56µM* | ?
CNC[C@H](O)c1ccc(O)c(O)c1 | · | -7%[57.1 µM] | 7.1µM*! | ? | 0%[57.1 µM] | -1
Cc1cc(C)n(CC(=O)NNC(=O)C2CC(=O)N(Cc3ccccc3Cl)C2)n1 (stereo unspecified) | -12% | 29% | -4% | 1% | -12% | -2
COc1ccc(C=C2OC(=O)C(C(C)=O)=C2O)cc1 | -7% | · | · | · | -4% | -54*
CN(C)c1ccc(S(=O)(=O)NCC(=O)NCCC2=CCCCC2)cc1[N+](=O)[O-] | 7% | · | 0% | 24% | -13% | 3
CN(C)C1CN(Cc2cn(Cc3ccc(Cl)cc3)nn2)S(=O)(=O)C1 (stereo unspecified) | 9% | · | · | · | · | -3
COc1ccc2oc(=O)c(-c3nnc(NCc4ccco4)s3)cc2c1 | ? | 25µM* | ? | 10µM* | ? | -13
COc1ccc(Cl)cc1S(=O)(=O)n1cnc2ccccc21 | -2% | ? | 5% | 2% | -5% | -3
O=C(c1ccco1)N1CCN(Cc2csc(-c3ccccc3Cl)n2)CC1 | -32% | -1% | -3% | -1% | -18% | -2
CN1CCN(c2ccccc2NC(=O)c2ccc(N3CCCCC3)c([N+](=O)[O-])c2)CC1 | -1% | 4% | -23% | -17% | -13% | -6
SMILES | WRN inhibitor | POLB inh | Pol kappa inh | POLI inh | Pol eta inh | PI5P4Ka inh
O=C(COc1ccc(/C=N/NC(=O)c2cc3ccccc3o2)cc1Br)Nc1ccccc1 | -15% | 5.6µM* | -5% | ? | 0.89µM* | -22
NC(=O)N(CCC(=O)O)c1ccccc1 | -3% | 20µM* | -4% | -11% | ? | -1
N=c1oc2c3c4c(cc2cc1C(=O)Nc1ccccc1)CCCN4CCC3 | 56µM* | 12% | -13% | 62% | -12% | 2
O=C(CCCN1C(=O)/C(=C\c2ccccc2)SC1=S)Nc1ccc(O)cc1C(=O)O | -4% | 5% | 5% | 28% | -24% | -15
Cc1cccc(NC(=O)/C=C/c2cccs2)n1 | -12% | 50µM* | ? | -7% | 9% | -18
COc1ccc2[nH]c(CCc3nc4c(OC)c(OC)ccc4[nH]3)nc2c1OC | · | · | -2% | 60% | · | ·
Cn1sc(=O)n(Cc2ccccc2)c1=O | · | · | 16%[60.1 µM] | · | · | ·
CC(=O)N1CCc2c(sc(NC(=O)CSc3ccccc3)c2-c2nc3ccccc3s2)C1 | · | 4% | -12%[60.1 µM] | ? | ? | ·
CSc1nc(NCCOCCO)c2sc3nc(-c4ccco4)c4c(c3c2n1)CCC4 | -13% | 3.5µM* | -1% | 12% | -13% | -10
O=C(Cc1ccc(Cl)cc1)Nc1cccc(C(=O)Nc2ccccc2C(=O)O)c1 | 89µM* | 6% | -30% | 79% | ? | ?
CN(Cc1ccccc1)C(=O)CSc1nc2ccsc2c(=O)n1-c1ccc(F)cc1 | · | 7% | -8%[60.1 µM] | 11% | -5% | ·
CN(C)c1cccc2c1c(NS(=O)(=O)c1cn(C)cn1)nn2C | 0%[11.6 µM] | -2% | -10% | 40µM* | -24% | -7
Cc1cc(/C=C2/C(=O)N(C)C(=S)N2C)c(C)n1C1CC1 | 2% | -7% | -1% | 10% | -9% | -9
CC(C)n1c(=S)[nH]c2c1c(=O)[nH]c(=O)n2C | 89µM* | 21% | -13% | 19% | -19% | -76*
COc1ccc(NC(=O)CS(=O)c2cccc(C(F)(F)F)c2)cc1 (stereo unspecified) | -1% | 1% | 3% | 29% | -15% | -2
O=C(NCc1cccnc1)c1nn(-c2ccc(F)cc2)nc1CO | · | -4% | -15% | 20% | -10% | ·
C[C@@H]1O[C@@H](OC[C@@H]2O[C@H](Oc3c(-c4ccc(O)cc4)oc4cc(O)cc(O)c4c3=O)[C@@H](O)[C@H](O)[C@H]2O)[C@H](O)[C@H](O)[C@H]1O | 0% | · | -3% | ? | 4% | 0
